Reference: PubChem BioAssay (NCI)
This is part of a sample that, as a whole, favours compounds with a hit. Of some 83,000 tested, about 20% had one in any assay.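 Values shown are percent growth following 48 h exposure of cells in 96-well plates to a single concentration of compound; below 10 was considered active.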 A number with no mark means an inactive call. Activity calls are given as the source filed them.

System: BT-549 breast
Experiment: NCI-60 one-dose screen, 48 h (100 = growth as untreated, 0 = no growth, -100 = all killed)
Settings: 10 µM
Method: Growth inhibition of the BT-549 human tumor cell line is measured as a screen for anti-cancer activity. Cells are grown in 96 well plates and exposed to the test compound for 48 hours. Compounds are tested at a single concentration, which is 10^-5 M for most compounds. The reported endpoint is percent growth (GI% or GIPRCNT), where numbers from 0 - 100% represent growth inhibition, and numbers from -100% - 0 represent cell death. For example, a value of 40 represents 60% growth inhibition. A value of 0 means no net growth occurred over the course of the experiment. A value of -40 indicates 40% of cells at the beginning of the experiment died by the end of the experiment. A value of -100 means all cells are dead at the end of the experiment.
NCI-60 Human Tumor Cell Lines Screen was performed using the standard one-dose NCI protocol, which is described in more detail at https://dtp.cancer.gov/discovery_development/nci-60/default.htm.
Compounds with GIPRCNT values below 10 were considered active. Activity score was based on GIPRCNT using the following formula: […]
Score is 0 for GIPRCNT values of 100 or above, 50 for GIPRCNT values of 0, and 100 for GIPRCNT values of -100.

| Structure (SMILES) | growth |
| --- | --- |
| COc1ccc(N2CCN(c3nc(-c4ccccc4)c(C#N)c(=O)[nH]3)CC2)cc1 | 93.6% |
| COc1ccc(-c2ccccc2)cc1C(=O)c1ccc(-c2ccccc2)cc1 | 76.8% |
| Cc1c(C(=O)N[C@H](CO)Cc2ccccc2)[nH]c2ccc(Cl)cc2c1=O | 107% |
| O=C(N/N=C/c1ccccc1O)c1ccccc1 | 60.4% |
| Nc1nc2c(ncn2C2OC3COP(=O)(O)OC4C(COP(=O)(O)OC2C3O)OC(n2cnc3c(N)ncnc32)C4O)c(=O)[nH]1 (stereo not given) | 90% |
| Fc1cc(-c2ncc(-c3cc(F)c(F)c(F)c3)c(NC3CCCCCC3)n2)cc(F)c1F | 103% |
| N=C(N)c1ccc(-c2ccc(-c3ccccc3)s2)s1 | 88.9% |
| O=NN(CCCl)C(=O)Nc1ccc(NC(=O)N(CCCl)N=O)cc1 | 85.2% |
| O=C(Nc1cccc(Cl)c1)Nc1cc2ncncc2cc1OCc1cccc(F)c1 | 44.8% |
| COc1cc(-c2nc3ccccc3[nH]2)ccc1OCC(=O)N=Nc1c(O)[nH]c2ccccc12 | 104% |
| O=C(NCc1cn(Cc2cccc(Oc3ccccc3)c2)nn1)c1cccnc1Nc1ccccc1 | 81.8% |
| Cc1cc(C#Cc2ccccc2)ccc1-n1c(/C=C/c2cc(O)ccc2O)nc2ccccc2c1=O | -11.1% (active) |
| N#C/C(=C\N1C(=O)/C(=C/c2cccc([N+](=O)[O-])c2)SC1=S)c1nc2ccccc2s1 | 78.3% |
| C/C(=N\NC(=S)N1CCCC1)c1ccccn1 | 28.1% |
| CCc1ccc(-c2nnc(COc3ccc(-c4nc5cc(Cl)c(Cl)cc5[nH]4)cc3OC)o2)cc1 | 105% |
| CCNC1(NC#N)CCCCC1 | 110% |
| O=c1c2cccc3c(Nc4ccc(Br)cn4)ccc(c32)c2nc3ccccc3n12 | 84.4% |
| CCCCN(CCCC)c1ccc(C(=NC(C)CCCN(CC)CC)c2ccc(N(C)C)cc2)cc1 (stereo not given) | -27.2% (active) |
| CCNC(=S)NN | 117% |
| CCOC(=O)c1cc2c(n1Cc1cc(OC)cc(OC)c1)-c1oncc1CC2 | 39.5% |

| Structure (SMILES) | growth |
| --- | --- |
| COc1ccc(-c2[nH]ncc2/C=C/c2cc(C(F)(F)F)[nH]c(=O)n2)cc1 | 80.4% |
| C=CCNC(=S)NN | 99.2% |
| O=C(c1ccccc1)C(Nc1ccccc1)c1ccccc1 (stereo not given) | 94.4% |
| CCCCOCC(=O)NC(NP(=O)(N(C)C)N(C)C)C(Cl)(Cl)Cl (stereo not given) | 117% |
| Nc1c(C(=O)NC2CCCCC2)sc2nc3c(cc12)C(=O)CCC3 | 95.4% |
| CN(C1c2ccccc2Oc2ccccc21)S(=O)(=O)c1cc(Cl)ccc1Cl | 71.9% |
| O=C(NC1CCCC1)c1ccc(N2CCC(NCc3cccc(C(F)(F)F)c3)CC2)cc1 | 89.3% |
| CCCCCCCCCCCCCC[n+]1ccccc1 | -42.4% (active) |
| CCCCCc1cc[n+](CC(=O)c2ccc(Cl)cc2)cc1 | 86.6% |
| N#CN1CC[C@H](C(=O)Nc2ncc(-c3ccccc3)s2)C1 | -5.31% (active) |
| NS(=O)(=O)c1ccc(N2N=C(c3ccc(-c4ccccc4)cc3)CC2c2ccc(Cl)cc2)cc1 (stereo not given) | 116% |
| Brc1ccc(-c2cn3ccnc3c(-c3ccc(Br)cc3)n2)cc1 | 17.6% |
| COc1cc(Nc2ccnc(N3CCN(c4ccnc5cc(Cl)ccc45)CC3)n2)cc(OC)c1 | -4.01% (active) |
| COc1cc(C)c2sc3ccccc3c(=O)c2c1NCCN(C)C | 93.8% |
| O=C(O)CCCCSCCCCC(=O)O | 110% |
| Cc1ccc(S(=O)(=O)Nc2cccc3[nH]c(C(F)(F)F)nc23)cc1 | 52% |
| CCN(CC)CCOC(=O)c1ccc(N=Nc2ccc(O)c(OC)c2)cc1 | 101% |
| Cc1cc2cc3c(=O)[nH]c(=O)cc-3n(CC(O)C(O)C(O)CO)c2cc1C (stereo not given) | 104% |
| Cc1ccc([P+](Cc2ccccc2)(c2ccccc2)c2ccccc2)cc1 | -4.96% (active) |
| C[n+]1c(/C=C/c2c[nH]c3ccccc23)ccc2ccccc21 | 94.7% |
